# Source: PubChem BioAssay (National Center for Advancing Translational Sciences (NCATS))
# Most compounds without a hit are left out; they make up all but 4.7% or so of the library.
# FH mod = Identification of activators of human fumarate hydratase by quantitative high-throughput screening; Potency, µM (highest dose often 79.9 µM), inactives show at the top dose activity change, negative = inhibition, most hits filed as inhibitors; Fumarate hydratase, mitochondrial (Homo sapiens), P07954; AID 1347055, 2019; FH coupled MDH/diaphorase resazurin fluorescence, 15 min; actives 0.22% (n = 54,000); also: potency is read from the fitted curve at half-maximal effect; % is scaled to controls: 0 for no effect and ±100 for the full control effect; the screen sought activators but most active calls are inhibition curves; nearly all actives have a fitted effect of over 45% in size
# NTMT1 inhibitor = blocks human N-terminal methyltransferase 1 activity; Q9BV86; NTMT1 MTase-Glo SAH luminescence, purified enzyme; Potency, µM (top dose mostly 114 µM), without a hit: at the highest dose activity change, negative = inhibition, actives largely listed as inhibitors; actives 2.5% (n = 59,000); AID 1645870;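 also: potency is read from the fitted curve at half-maximal effect; plate controls were DMSO vehicle for no effect and no enzyme for full effect; nearly all actives have a fitted effect of over 65% in size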
# DYRK1A inh-1 = human DYRK1A kinase inhibition by ATP depletion readout; shares compounds with NTMT1 inhibitor; recombinant DYRK1A, Kinase-Glo ATP depletion luminescence; Potency, µM (top dose mostly 76.9 µM), for inactives: top-dose activity change, negative = inhibition, hits mostly inhibitors; actives 80% (n = 100)
# CLK4 RBC = blocks human CLK4 kinase in radiometric assay. Potency, µM, hits mostly inhibitors. actives 100% (n = 65). AID 504421. shares compounds with NTMT1 inhibitor. Reaction Biology kinase assay, 10 uM ATP; calls by dose curve
# DYRK1A inh-2 = blocks human DYRK1A kinase in radiometric assay; shares compounds with NTMT1 inhibitor; Reaction Biology kinase assay, 10 uM ATP; Potency, µM, usual class: inhibitors; actives 90% (n = 65);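 active = compounds that showed inhibition of Dyrk1a and received a fitted potency; inactive = compounds that showed no inhibition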
# CLK2 RBC = CLK2 kinase inhibition; Potency, µM, usual class: inhibitors; shares compounds with NTMT1 inhibitor; Reaction Biology kinase assay, 10 uM ATP; AID 504427; actives 90% (n = 65);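 active = compound that inhibits Clk2 kinase in the dose series, with an IC50 potency reported; inactive = no inhibition seen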
# CLK3 inh = CLK3 kinase inhibition; recombinant CLK3 kinase assay, 10 uM ATP; shares compounds with NTMT1 inhibitor; AID 504428; actives 40% (n = 65); Potency, µM, actives largely listed as inhibitors;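 active = compounds that inhibited Clk3 enough in the ten-dose series to give a half-maximal potency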
# DYRK1B inh = blocks human DYRK1B kinase activity; AID 504429; Potency, µM, hits mostly inhibitors; actives 80% (n = 65); Recombinant Dyrk1b kinase assay, 10 uM ATP; shares compounds with NTMT1 inhibitor;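 active = compounds whose dose response shows an inhibitor phenotype against the kinase Dyrk1b; inactive = compounds showing no inhibitor phenotype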
# CLK1 inh = CLK1 kinase inhibition. recombinant Clk1 kinase assay, 10 uM ATP. Potency, µM, actives largely listed as inhibitors. AID 504430. actives 90% (n = 65). shares compounds with NTMT1 inhibitor;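 active = compounds that block the splicing kinase Clk1 enough to give a fitted half-inhibition concentration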
# NNMT inh = blocks human NNMT methyltransferase; shares compounds with NTMT1 inhibitor; NNMT MTase-Glo luminescence, SAH detection; Potency, µM (series often up to 57.1 µM), inactives show at the highest dose activity, negative = inhibition, most hits filed as inhibitors; actives 10% (n = 120); AID 1645878
# * = called active by the depositor; i = inactive; u = inconclusive; x = no result shown; [ ] = dose if it differs, or a comment. Unless noted, calls follow the shape of the dose curve; as a rule, active = well fitted curve in the direction sought with a large enough effect; inconclusive = small, poorly fitted or top-dose-only effect, or another doubt; inactive = no such curve, though single readings can be large; an effect the other way counts as inactive or inconclusive.
SMILES,FH mod,NTMT1 inhibitor,DYRK1A inh-1,CLK4 RBC,DYRK1A inh-2,CLK2 RBC,CLK3 inh,DYRK1B inh,CLK1 inh,others
CCCCCOc1ccc(-c2ccc(-c3ccc(C(=O)N[C@H]4C[C@@H](O)[C@@H](O)NC(=O)[C@@H]5[C@@H](O)[C@@H](C)CN5C(=O)[C@H]([C@@H](C)O)NC(=O)[C@H]([C@H](O)[C@@H](O)c5ccc(O)cc5)NC(=O)[C@@H]5C[C@@H](O)CN5C(=O)[C@H]([C@@H](C)O)NC4=O)cc3)cc2)cc1,-18%[53.3 µM],5%[29.8 µM],x,x,x,x,x,x,x,NNMT inh=-4%[28.6 µM]
c1csc(CNc2ncnc3ccc(-c4ccoc4)cc23)c1,x,u,1.5µM*,x,x,x,x,x,x,
Cc1occc1CNc1ncnc2ccc(-c3ccc4c(c3)OCO4)cc12,x,u,0.092µM*,0.047*,0.057µM*,2.7µM*,6.5µM*,0.43µM*,0.086µM*,
Cc1csc(CNc2ncnc3ccc(-c4ccc5c(ccn5C)c4)cc23)c1,x,-3%,x,x,x,x,x,x,x,
COc1ccc2nc(S(=O)(=O)Cc3ncc(C)c(OC)c3C)[nH]c2c1,-1%,11%[57.5 µM],x,x,x,x,x,x,x,
Cc1cccc(-c2ccc3ncnc(NCc4cc(C)cs4)c3c2)c1,x,-2%,x,x,x,x,x,x,x,
CCOC(=O)C1CCN(C(=O)C(C)(C)NC(=O)Nc2ccc3ccccc3c2)CC1,x,6%,x,x,x,x,x,x,x,
c1c[nH]c(CNc2ncnc3ccc(-c4ccc5c(c4)OCO5)cc23)n1,x,-12%,0.37µM*,0.034*,0.15µM*,3.6µM*,15µM*,1.1µM*,0.19µM*,
c1nc(NCC2CCOC2)c2cc(-c3ccc4c(c3)OCO4)ccc2n1 (stereo not given),-8%,25µM*,0.092µM*,x,x,x,x,x,x,
O=C(Nc1ccccc1)c1ccc(Nc2nnc(-c3ccc(O)cc3)c3ccccc23)cc1,-5%,7%[57.5 µM],x,x,x,x,x,x,x,NNMT inh=u
Cc1ccsc1CNc1ncnc2ccc(-c3ccc4c(c3)OCO4)cc12,x,-12%,0.082µM*,0.035*,0.035µM*,2.2µM*,6.6µM*,0.51µM*,0.069µM*,
Cc1ccc(CNc2ncnc3ccc(-c4ccc5c(c4)OCO5)cc23)s1,x,0%[57.5 µM],0.52µM*,0.12*,1.2µM*,15µM*,i,15µM*,0.89µM*,
c1csc(CNc2ncnc3cc(-c4ccc5c(c4)OCO5)ccc23)c1,x,-27%,x,x,x,x,x,x,x,
